# Screens (PubChem BioAssay)
# Only some compounds are listed: those with a hit (about 19% of all), similar ones and a draw of the others.
# HepG2 tox = kills HepG2 cells in TGF-b inhibitor counter-screen; HepG2 CAGA-GFP viability, ATP luminescence, 18 h; Potency, µM (titrated, usually from 46.1 µM), inactives show top-dose activity change, negative = cytotoxicity, hits mostly cytotoxic; 0.76% of 410,000 active; AID 588856; note: potency is the fitted concentration of half-maximal effect
#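 HepG2 CAGA-GFP cells (1000/well, DMEM with 1% FBS) received compound, then TGF-beta at 500 pg/mL final, and were incubated 18 hours at 37 degrees C. Viability was read by CellTiter-Glo luminescence. Media-only wells were set as complete cell-killing and DMSO as no toxicity.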
# TDP1 cell CPT = DT40-hTDP1 cell growth loss with CPT; chicken DT40 Tdp1-/-;hTDP1 cells + 20 nM CPT, ATP luminescence, 48 h; Potency, µM (top dose mostly 46.2 µM), for inactives: at the highest dose activity change, negative = growth inhibition, actives largely listed as inhibitors; 12% of 420,000 active; AID 686979; note: potency is the fitted concentration of half-maximal effect; % is set by controls: 0 for no effect and ±100 for the full control effect; nearly all actives have a fitted effect of over 55% in size
#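 Chicken DT40 Tdp1-/- cells complemented with human TDP1, 400 cells/well, exposed to compounds plus 20 nM camptothecin for at least 48 h at 37 C; viability read as ATP content by CellTiter-Glo luminescence.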
# DT40 TDP1 no CPT = qHTS for Inhibitors of human tyrosyl-DNA phosphodiesterase 1 (TDP1): qHTS in cells in absence of CPT. Potency, µM (doses to about 46.2 µM), for inactives: top-dose activity change, negative = growth inhibition, hits mostly inhibitors. DT40 Tdp1-/- hTDP1 cells, no CPT, ATP luminescence, 48 h. 15% of 420,000 active. AID 686978, 2013; note: potency is the fitted concentration of half-maximal effect; % is set by controls: 0 for no effect and ±100 for the full control effect; nearly all actives have a fitted effect of over 55% in size
#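 No-CPT arm: Tdp1-/-;hTDP1 DT40 cells (400/well) plus compounds, incubated ≥48 hr at 37 °C. Readout CellTiter-Glo luminescence.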
# IL-1B inflam inh = inflammasome signaling inhibition, IL-1 beta readout | THP-1 LPS/ATP IL-1B secretion, AlphaLISA, 16 h; active compounds read low | activity change, % at 57.5 µM | 4.7% of 360,000 active | AID 743279; in the data active = activity change below about -50%; inconclusive = mostly about -30% to -49%; note: % is set by controls: 0 for no effect and ±100 for the full control effect
#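 THP-1 cells pretreated 1 hr with compounds (up to 57.5 uM final), then stimulated with LPS (250 ng/mL final) plus ATP (1.25 mM final); secreted IL-1B measured by AlphaLISA after 16 hr, decreased signal indicating inhibition.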
# TGFb SMAD3 inh = TGF-b pathway inhibition. HepG2 CAGA-GFP TGF-b/SMAD3 reporter, GFP fluorescence, 18 h; TGF-beta stimulated, 500 pg/mL final. Potency, µM (top dose mostly 46.1 µM), inactives show top-dose activity, negative = inhibition, most hits filed as inhibitors. 1.2% of 410,000 active; note: potency is the fitted concentration of half-maximal effect; % is set by controls: 0 for no effect and ±100 for the full control effect; nearly all actives have a fitted effect of over 65% in size
#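 Inhibition was scored as loss of TGF-beta-induced (500 pg/mL final, 18 hours, 37 degrees C) GFP in HEPG2 cells carrying a CAGA-GFP reporter, in DMEM with 1% FBS. Well GFP was summed per cell; Activity was normalised to unstimulated and stimulated DMSO wells, then concentration-response fitting.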
# TDP1 block = blocks human tyrosyl-DNA phosphodiesterase 1. 0.28% of 350,000 active. recombinant TDP1, AlphaScreen DNA substrate cleavage. Potency, µM (highest dose often 130 µM), without a hit: at the top dose activity change, negative = inhibition, usual class: inhibitors. AID 485290; note: potency is the fitted concentration of half-maximal effect; % is set by controls: 0 for no effect and ±100 for the full control effect; nearly all actives have a fitted effect of over 40% in size
# Target sequence (Q9NUW8 whole entry, looked up): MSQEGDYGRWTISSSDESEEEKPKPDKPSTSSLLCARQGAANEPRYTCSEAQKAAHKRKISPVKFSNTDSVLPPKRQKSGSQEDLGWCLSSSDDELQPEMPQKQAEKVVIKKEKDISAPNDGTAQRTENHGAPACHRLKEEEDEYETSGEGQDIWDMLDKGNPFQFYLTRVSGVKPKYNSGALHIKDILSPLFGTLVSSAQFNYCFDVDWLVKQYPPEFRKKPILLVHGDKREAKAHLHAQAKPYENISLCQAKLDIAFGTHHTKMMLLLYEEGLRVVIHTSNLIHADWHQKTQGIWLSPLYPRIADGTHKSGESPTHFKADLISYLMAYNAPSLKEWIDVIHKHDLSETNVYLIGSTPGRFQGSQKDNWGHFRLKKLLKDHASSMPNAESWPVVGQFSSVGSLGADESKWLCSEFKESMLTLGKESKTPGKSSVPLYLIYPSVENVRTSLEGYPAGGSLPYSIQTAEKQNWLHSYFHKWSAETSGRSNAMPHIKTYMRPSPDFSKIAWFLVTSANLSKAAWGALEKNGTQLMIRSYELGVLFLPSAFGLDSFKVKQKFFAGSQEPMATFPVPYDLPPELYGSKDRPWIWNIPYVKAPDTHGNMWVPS
#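 Steps: enzyme plus compound, 15 min RT; add biotin/phosphotyrosine-FITC oligonucleotide (15 nM final), react 5 min; add donor/acceptor beads (10 ug/ml final), 10 min; read AlphaScreen. Tdp1 at 1 nM final.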
# An asterisk follows results filed as active; i = inactive; u = inconclusive; x = no result given; [ ] = dose if it differs, or a comment. Unless noted, calls come from the whole dose curve; as a rule, active = well fitted curve in the direction sought with a large enough effect; inconclusive = small, poorly fitted or top-dose-only effect, or another doubt; inactive = no such curve, though single readings can be large; an effect the other way counts as inactive or inconclusive.
SMILES,HepG2 tox,TDP1 cell CPT,DT40 TDP1 no CPT,IL-1B inflam inh,TGFb SMAD3 inh,TDP1 block
COc1ccc(-n2cc(-c3ccccc3)c3c(NN4CCOCC4)ncnc32)cc1,-37%,u,16µM*,-85*,-12%,3%
COc1ccc(C(C)(NC(C)=O)c2nc(-c3ccc(F)cc3OC)cs2)cc1 (centres undefined),-3%,15µM*,13µM*,11,5%,x
COc1cccc(Cn2c(=O)n(CC3CCC(C(=O)NC(C)C)CC3)c(=O)c3sccc32)c1 (centres undefined),5%,-10%,3%,x,-18%,u
CCSC(=O)N=Nc1ccc(O)cc1,-24%,15µM*,12µM*,0,-15%,x
CC(C)Cn1c(N)c(C(=O)COC(=O)[C@H](C)NC(=O)c2ccccc2Cl)c(=O)n(C)c1=O,6%,u,-29%,7,0%,-13%[0.505 µM]
COC(=O)c1cnc(Nc2nc(C(N)Cc3ccccc3)cs2)nc1C(F)(F)F (centres undefined),-102%,23µM*,21µM*,u,u,x
Cc1ccc(OCc2cc(C(=O)N3CCN(c4ccccc4)CC3)no2)cc1C,-24%,-7%,-16%,i,-17%,4%
O=C(NCc1ccccc1)n1cc(P(=S)(c2ccccc2)c2ccccc2)c2ccccc21,x,x,x,x,x,0%
CCSc1nnc(C(C)NC(=O)c2ccc(OC)cc2)n1C (centres undefined),x,9%[9.04 µM],-13%,x,x,x
CCCCN1C(=O)CC(SC2CC(=O)N(CCCC)C2=O)C1=O (centres undefined),0%,16µM*,5.8µM*,-10,15%,x
CC(C)(C)C(=O)Cn1c(=O)n(CCCCCC(=O)NCc2ccc3c(c2)OCO3)c(=O)c2sccc21,-16%,u,u,x,u,2%
COC(=O)N/N=C/c1cn(Cc2ccccc2F)c2ccccc12,-24%,-3%,u,-75*,u,3%
COc1ccc(CN2CCN(CC3CC3)CC2CCO)c(C)c1C (centres undefined),2%,u,-12%,-3,24%,2%
CCc1nc2sc3c(N4CCC(C)CC4)ncnc3c2c2c1CCCC2,-91%,5%,6%,x,u,-3%
COc1ccc(C(=O)COC(=O)C2COc3ccccc3O2)cc1F (centres undefined),-12%,18%,0%,24,14%,-4%
CCN1C(=O)[C@@H]2[C@@H](c3ccc(-c4cc(C(C)=O)cs4)cc3)N3CCC[C@@]3(C(=O)OC)[C@@H]2C1=O,0%,u,u,5,3%,x
Cc1ccc(OCCNC(=O)CNC(=O)Cc2cccc3ccccc23)cc1,-12%,-27%,-16%,x,6%,2%
CC/C(=N\NC(=S)Nc1ccc(OC)cc1)c1ccc(OC(F)F)cc1,5%,2.9µM*,5.8µM*,17,-29%,3%
Cc1cc(C(=O)NN)c2cc(Br)ccc2n1,7%,-4%,1%,21,u,-5%
COc1cccc(-c2cc3c(c(OC)c2)OCCN(Cc2cccn2-c2ccccn2)C3)c1,x,18%[9.04 µM],-7%,x,x,x
CC(=O)n1cc([C@@H]2C=C(C(=O)N3CCN(C)CC3)O[C@H](OCc3ccc(CO)cc3)C2)c2ccccc21,-19%,u,0%,-12,-3%,x
O=C(C[n+]1ccccc1Br)c1ccc(O)c(O)c1,2%,12%,-6%,x,-4%,x
Cc1c(C(=O)N(Cc2ccc(N(C)C)cc2)CC2CCCO2)oc2ccccc12 (centres undefined),4%,23µM*,23µM*,u,u,15%
CN1CCN(c2ccc(NC(=O)c3cccc(OCc4ccccc4)c3)cc2)CC1,-75%,23µM*,23µM*,0,u,12%
Cc1ccc(S(=O)(=O)NCc2ccccc2)cc1C(=O)NC1CCC(C)CC1 (centres undefined),-17%,u,u,-10,-16%,0%
SMILES,HepG2 tox,TDP1 cell CPT,DT40 TDP1 no CPT,IL-1B inflam inh,TGFb SMAD3 inh,TDP1 block
Cc1ccc(-c2nnc(-c3ccc(NC(=O)Cc4cccs4)cc3)o2)cc1,-37%,15µM*,18µM*,18,-26%,-4%
COc1ccc(F)c(CN2CCOc3ccc(CN4CCC(O)(c5cccnc5)CC4)cc3C2)c1,x,-7%[9.04 µM],u,x,x,x
O=C(COc1ccccc1Cl)N1CCc2ccccc21,-21%,11%,3%,-2,-2%,0%
CC(C)(C)c1ccc(C(=O)Nc2cccc(C(=O)N3CCOCC3)c2)cc1,-26%,15µM*,u,-5,-29%,2%[56.1 µM]
COc1cccc(NC(=O)CSc2nccn2Cc2ccc3c(c2)OCO3)c1,-8%,-29%,u,x,0%,3%
Cc1ccc2c(=O)c(C(=O)c3ccccc3)cn(CC(=O)NCc3ccccc3)c2n1,-1%,u,u,x,u,4%
Cc1ccc(-c2noc(C3CCCN(C(=O)c4ccc(C(C)(C)C)cc4)C3)n2)o1 (centres undefined),-26%,u,18µM*,-28,-27%,x
O=C(Cn1cnc2cc([N+](=O)[O-])ccc2c1=O)Nc1cccc(S(=O)(=O)N2CCCCC2)c1,-27%,u,u,-55*,-18%,x
Cc1cccc(CSc2nc3c([nH]c4ccccc43)c(=O)n2C)c1,-3%,u,u,x,-15%,3%
Cc1ccc2oc(C(=O)N3CCC(O)(c4cccc(C(F)(F)F)c4)CC3)c(C)c2c1,-39%,2%,u,-52*,u,0%
COC(=O)C1=C[C@@H](C(=O)OC)[C@@H]2C3=C(C(=O)C2(C)C)[C@H](c2ccccc2)[C@@H]2C(=O)N(c4ccccc4)C(=O)[C@@H]2[C@@H]3C1,9%,x,x,x,1%,20%
CCOc1cccc(CNCCCSc2ncccn2)c1,13%,4.6µM*,15µM*,-23,24%,x
Cc1ccc(NS(=O)(=O)c2ccc(NC(=O)N3CCCC3)cc2)cc1C,-4%,0%,-16%,x,-14%,4%
CCOC(=O)C1(C)C=C(Nc2ccc(C(=O)O)cc2)C(=O)N1c1ccc(C(=O)O)cc1 (centres undefined),-3%,24%,4%,x,-6%,x
Nc1ccc(N2CCOCC2)c2nonc12,-11%,-8%,-25%,-19,u,3%
COc1ccc(/C=C2\SC(=S)N(CCCC(=O)Nc3ccccn3)C2=O)cc1OC,-42%,u,29µM*,3,7%,0%
Cc1[nH][nH]c(=O)c1C(c1c(C)[nH][nH]c1=O)c1cn(Cc2ccccc2Cl)c2ccccc12,-21%,5.8µM*,5.2µM*,0,u,10%
